Legend:
Test in all cases: PBM binding z-score (relative to random genomic background probes); higher = stronger binding; sequences stand for … in GC…GCGATTGACAGCGTAGAATGAAGG
[1] = tested on: FXR:RXRa (NR concentration 270 nM, RXRa partner concentration 90 nM)
Procedure, shortened: (§1)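 Probes were double-stranded and carried 34-nt variable regions with direct-repeat seeds, single-nucleotide variants, half-site ablations and random human genomic background sequences, printed on custom Agilent 4×180K protein-binding microarrays. Arrays were incubated 1 h with ligand-free nuclear receptor dimers in PBS pH 7.4, 2% milk, 0.02% Triton X-100, 1 mM DTT, 0.2 mg/mL BSA and 0.4 mg/ml salmon testes DNA. Antibodies against each partner (one per run) detected binding, and scanned fluorescence was regression-normalized. Binding z-scores use the random background probes as reference.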

[2] = tested on: LXRa:RXRa (NR concentration 270 nM, RXRa partner concentration 90 nM)
Procedure, shortened: as §1

[3] = tested on: LXRa homodimer (NR concentration 270 nM)
Procedure, shortened: as §1

[4] = tested on: LXRb:RXRa (NR concentration 270 nM, RXRa partner concentration 90 nM)
Procedure, shortened: as §1

[5] = tested on: LXRb homodimer (NR concentration 270 nM)
Procedure, shortened: as §1

[6] = tested on: PPARa:RXRa (NR concentration 270 nM, RXRa partner concentration 90 nM)
Procedure, shortened: as §1

[7] = tested on: PPARg:RXRa (NR concentration 180 nM, RXRa partner concentration 90 nM)
Procedure, shortened: as §1

[8] = tested on: PPARg:RXRa 270nM:90nM, anti-RXR (NR concentration 270 nM, RXRa partner concentration 90 nM)
Procedure, shortened: as §1

[9] = tested on: PPARg:RXRa 30nM:10nM, anti-RXR (NR concentration 30 nM, RXRa partner concentration 10 nM)
Procedure, shortened: as §1

[10] = tested on: PPARg:RXRa 90nM:30nM, anti-RXR (NR concentration 90 nM, RXRa partner concentration 30 nM)
Procedure, shortened: as §1

[11] = tested on: PPARg:RXRa DBDmut IVT, anti-RXR (DBD mutation: RXRa K156A/R161A, NR concentration 270 nM, RXRa partner concentration 90 nM)
Procedure, shortened: as §1

[12] = tested on: PPARg:RXRa IVT, anti-PPARg (NR concentration 270 nM, RXRa partner concentration 90 nM)
Procedure, shortened: as §1

[13] = tested on: PPARg DBDmut:RXRa IVT, anti-PPARg (DBD mutation: PPARg1 K132A/R137A, NR concentration 270 nM, RXRa partner concentration 90 nM)
Procedure, shortened: as §1

[14] = tested on: PPARg DBDmut IVT, anti-PPARg (DBD mutation: PPARg1 K132A/R137A, NR concentration 270 nM)
Procedure, shortened: as §1

[15] = tested on: PPARg homodimer (NR concentration 180 nM)
Procedure, shortened: as §1

[16] = tested on: PXR:RXRa (NR concentration 270 nM, RXRa partner concentration 90 nM)
Procedure, shortened: as §1

[17] = tested on: PXR homodimer (NR concentration 270 nM)
Procedure, shortened: as §1

[18] = tested on: RARa:RXR (NR concentration 270 nM, RXRa partner concentration 90 nM)
Procedure, shortened: as §1

[19] = tested on: RARa homodimer (NR concentration 270 nM)
Procedure, shortened: as §1

[20] = tested on: RARb:RXRa (NR concentration 270 nM, RXRa partner concentration 90 nM)
Procedure, shortened: as §1

Row | Sequence | PBM binding z-score [1] | PBM binding z-score [2] | PBM binding z-score [3] | PBM binding z-score [4] | PBM binding z-score [5] | PBM binding z-score [6] | PBM binding z-score [7] | PBM binding z-score [8] | PBM binding z-score [9] | PBM binding z-score [10] | PBM binding z-score [11] | PBM binding z-score [12] | PBM binding z-score [13] | PBM binding z-score [14] | PBM binding z-score [15] | PBM binding z-score [16] | PBM binding z-score [17] | PBM binding z-score [18] | PBM binding z-score [19] | PBM binding z-score [20]
1 | CCTAGCAGGCCAATCAGGGTCACTCAAGGCTTGA | 2.6 | 3.39 | -0.0064 | 3.03 | -0.752 | 3.63 | 0.949 | 1.33 | -0.454 | 0.361 | 1.3 | 1.7 | -0.834 | -1.49 | 0.893 | 4.07 | -0.258 | 3.42 | -0.49 | 2.36
2 | CGTCCAAGGTCAGCAGGTCAGTGTAAGCGACGTG | 5.5 | 4.05 | 0.506 | 3.05 | -0.03 | 4.91 | 4.14 | 4.68 | 1.12 | 3.01 | 2.97 | 3.67 | -0.32 | -0.582 | 2.97 | 3.74 | 0.447 | 5.09 | 1.36 | 5.35
3 | CAAACTAGGTCACAGAGGTCACAGTCCGTGCGTA | 6.73 | 6.02 | 6.09 | 5.37 | 1.35 | 6.43 | 10.1 | 8.04 | 6.43 | 8.12 | 8.75 | 9.01 | 2.8 | 2.69 | 5.83 | 6.57 | 9.23 | 7.15 | 2.78 | 5.35
4 | CGAACTAGGTCATTGAAAGGACAGTGAATAGTAA | 3.97 | 2.81 | 0.177 | 1.84 | 0.134 | 4.42 | 7.82 | 6.43 | 4.13 | 5.83 | 8.01 | 8.24 | 2.22 | 2.02 | 3.92 | 2.1 | 0.391 | 4.04 | 1.01 | 4.1
5 | CATACTGGGCCAAGGTCATTGATCAGTCAAAGCA | 3.54 | 3.16 | 1.14 | 3.19 | 0.044 | 4.12 | 4.1 | 4.28 | 2.31 | 3.8 | 3.65 | 4.49 | 0.346 | -0.286 | 2.02 | 3.78 | 2.15 | 4.01 | 0.356 | 3.35
6 | TAGCCTAGGTCATGGGCCAGTATGCCACGCGAAC | 4.69 | 3.46 | 0.00314 | 2.02 | -0.474 | 4.18 | 4.02 | 3.65 | 0.999 | 2.81 | 1.9 | 3.62 | -0.369 | 0.218 | 1.49 | 1.42 | -0.923 | 2.53 | -0.739 | 3.93
7 | TCTTGTAGATCAGCATGTTAAGAAAGCTGGCCAA | 0.0411 | 0.107 | -0.479 | 0.0271 | -0.503 | 0.231 | -0.371 | 1.52 | 2.44 | 2.19 | 1.61 | -0.0359 | -0.2 | 0.837 | -0.198 | 0.127 | -0.264 | 0.0601 | -0.0517 | -0.19
8 | CTCGAAAGGTCGGTTGAGGTTAGTATACGGATAA | 3.06 | 2.88 | 0.205 | 1.97 | 0.0146 | 2.81 | 0.316 | 1.21 | 0.186 | 0.845 | -0.0127 | 0.923 | 0.234 | -0.683 | 1.47 | 4.96 | 0.435 | 3.04 | 0.202 | 3.06
9 | CGTCCAAGGTCAACGGTCAGTGAAGAGATGACGG | 7.38 | 5.09 | 1.45 | 4.23 | 0.938 | 6.03 | 6.01 | 5.78 | 2.86 | 4.85 | 3.45 | 4.39 | 0.975 | 0.233 | 2.65 | 4.02 | 0.701 | 4.66 | 0.466 | 5.55
10 | TAGCCTAGGTCATTGGGCCAGAATAGTACGCATC | 4.53 | 3.53 | 0.524 | 2.31 | 0.302 | 4.07 | 3.79 | 3.88 | 1.11 | 2.46 | 2.63 | 3.68 | -0.385 | -0.0458 | 1.41 | 1.51 | -0.537 | 2.26 | 0.079 | 3.53
11 | GCTTGTAGATCAAGGTTAAGAGAGACTAAGCTAA | -0.00904 | 0.508 | -0.353 | 0.119 | -0.894 | 1.36 | 0.796 | 2.03 | 0.342 | 1.44 | 1.35 | 1.01 | 0.118 | -0.183 | 0.193 | 0.187 | -0.0843 | 0.668 | -0.213 | 0.688
12 | ATCACTAGGTAACCAAGTTCAGTGAATGCCGAAC | 0.163 | 0.618 | 0.625 | 0.415 | -0.134 | 1.42 | 1.82 | 1.3 | 0.47 | 0.739 | 4.99 | 4.16 | 1.62 | 0.399 | 0.811 | 2.06 | 1.73 | 0.23 | 0.365 | 1.01
13 | ATCGAAAGGTCGAAGGTGAGTATGCCCACCCGAA | 4.46 | 3.31 | 0.253 | 2.87 | 0.664 | 4.64 | 4.16 | 5.05 | 2.9 | 3.81 | 0.0846 | 2.48 | 0.798 | 0.662 | 1.31 | 3.12 | -0.415 | 4.46 | -0.229 | 3.83
